# Assay outcomes (PubChem BioAssay)
# TRb SRC2 PPI = qHTS for Inhibitors of the Interaction of Thyroid Hormone Receptor and Steroid Receptor Coregulator 2 | TRbeta-SRC2 peptide binding, fluorescence polarization; receptor liganded with 1 µM T3 | Potency, µM (doses to about 106 µM), actives largely listed as inhibitors | 280,000 tested, 0.065% active | AID 1469, 2008; note: nearly all actives have a fitted effect of over 50% in size
#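 Compounds were added to 0.6 uM TRb ligand-binding domain and 20 nM Texas Red-labeled SRC2 peptide in Tris buffer containing 1 uM T3, incubated 5 hr at ambient temperature, then read by fluorescence polarization.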
# Tau fibril ThT = qHTS for Inhibitors of Tau Fibril Formation, Thioflavin T Binding; 270,000 tested, 2.1% active; Potency, µM (doses to about 57.4 µM), usual class: inhibitors; recombinant tau K18 P301L, heparin-induced fibrillization, ThT fluorescence; Microtubule-associated protein tau (Homo sapiens), P10636; note: nearly all actives have a fitted effect of over 55% in size
# Target sequence (P10636 561-689 P618L limits assumed): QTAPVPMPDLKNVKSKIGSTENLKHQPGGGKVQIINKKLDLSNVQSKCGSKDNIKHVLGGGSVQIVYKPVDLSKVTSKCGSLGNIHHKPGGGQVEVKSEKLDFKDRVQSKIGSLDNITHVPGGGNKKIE
#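 Heparin-induced (20 uM) aggregation of recombinant human K18 P301L tau, 15 uM unlabeled with 0.24 uM labeled, pH 7 acetate buffer, 6 hr at 37 C with compound. Fibrils quantified by 30 uM ThT fluorescence after 1 hr ambient incubation.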
# Tau fluor counter = Counterscreen qHTS for Inhibitors of Tau Fibril Formation, Fluorescence Polarization; Potency, µM (top dose mostly 57.7 µM); 280,000 tested, 0.93% active; tau K18 P301L Alexa594 fluorescence, heparin fibrillization; note: nearly all actives have a fitted effect of over 55% in size
#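 Human tau K18 P301L (15 uM unlabeled, 0.24 uM Alexa 594-labeled) in 100 mM sodium acetate pH 7 with 20 uM heparin, 6 hr at 37 C. ThT 30 uM added, 1 hr ambient; Alexa 594 FP and total fluorescence read at 555/632 nm.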
# KDM4E inh = qHTS Assay for Inhibitors of Human Jumonji Domain Containing 2E (JMJD2E); Lysine-specific demethylase 4E (Homo sapiens), B2RXH2; JMJD2E catalytic domain, FDH-coupled NADH fluorescence (FDH is formaldehyde dehydrogenase); Potency, µM (titrated, usually from 57.1 µM), usual class: inhibitors; 230,000 tested, 1.6% active; active = well fitted inhibition curve with a large enough effect, not every such curve was filed as active; inconclusive = small, poorly fitted or top-dose-only effect, or another doubt; inactive = no such curve, though single readings can be large or run the other way; note: nearly all actives have a fitted effect of over 50% in size
# Target sequence (B2RXH2 1-337 limits assumed): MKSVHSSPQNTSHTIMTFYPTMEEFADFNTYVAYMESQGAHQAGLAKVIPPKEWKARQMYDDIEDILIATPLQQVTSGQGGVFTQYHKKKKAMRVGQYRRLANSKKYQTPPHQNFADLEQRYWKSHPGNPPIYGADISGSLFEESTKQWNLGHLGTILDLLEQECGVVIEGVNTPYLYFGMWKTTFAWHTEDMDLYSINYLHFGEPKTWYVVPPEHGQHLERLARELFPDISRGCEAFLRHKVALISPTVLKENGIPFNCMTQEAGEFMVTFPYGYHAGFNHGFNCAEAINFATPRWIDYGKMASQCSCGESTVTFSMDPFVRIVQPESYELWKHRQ
# Tau FP inhib = qHTS for Inhibitors of Tau Fibril Formation, Fluorescence Polarization; 280,000 tested, 0.39% active; Microtubule-associated protein tau (Homo sapiens), P10636; K18 P301L tau heparin fibrillization, Alexa594 FP, 6 h; Potency, µM (top dose mostly 57.7 µM), hits mostly inhibitors; note: nearly all actives have a fitted effect of over 55% in size
#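 Heparin (20 uM) drove fibril formation of recombinant tau K18 P301L, 15 uM unlabeled with 0.24 uM Alexa 594 label, for 6 hr at 37 C in 100 mM sodium acetate pH 7. Fluorescence polarization (555/632 nm) read 1 hr after 30 uM ThT.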
# TR SRC2 fluor cs = Total Fluorescence Counterscreen for Inhibitors of the Interaction of Thyroid Hormone Receptor and Steroid Receptor Coregulator 2; TRb/SRC2 Texas Red total fluorescence interference; Potency, µM (top dose mostly 106 µM); 280,000 tested, 0.29% active; AID 1479, 2009; active = well fitted curve in either direction with a large enough effect; inconclusive = small, poorly fitted or top-dose-only effect
#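 Flags fluorescent or light-absorbing compounds by total fluorescence, S + 2P, at 555 nm excitation and 632 nm emission. Mixture: 20 nM Texas Red SRC2 peptide, 0.6 uM human TRb LBD, 1 uM T3, 5% DMSO; compound exposure 5 h at ambient temperature.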
# Numbers stand for hits; n = inactive; u = inconclusive; x = no result shown; [ ] = dose if it differs, or a comment. This is a sample that favours compounds with a hit; in the whole collection about 3.5% have one here. Unless noted, calls come from the whole dose curve; as a rule, active = well fitted curve in the direction sought with a large enough effect; inconclusive = small, poorly fitted or top-dose-only effect, or another doubt; inactive = no such curve, though single readings can be large; an effect the other way counts as inactive or inconclusive.
SMILES,TRb SRC2 PPI,Tau fibril ThT,Tau fluor counter,KDM4E inh,Tau FP inhib,TR SRC2 fluor cs
O=C(NCC1CCCO1)C(=O)N/N=C/c1ccc(O)c(Cl)c1 (stereo unspecified),n,n,n,n,n,n
CSCCC(NC(=O)OCc1ccccc1)C(=O)O (stereo unspecified),n,n,n,u,n,n
CCOC(=O)c1c(NC(=O)/C(C#N)=C/c2ccc(OC)cc2)sc2c1CCC2,n,n,n,x,n,n
N#C/C(C(=O)c1ccccc1)=C1/SC=C(N)N1c1ccccc1,n,28µM,n,n,u,n
Nc1nc(-c2ccc3c(c2)OCCO3)cs1,n,u,n,n,u,n
O=C(NCc1ccco1)c1cc(S(=O)(=O)N2CCOCC2)c(Cl)cc1Cl,n,n,n,n,n,n
Cc1ccc(C(Nc2ccccn2)c2ccc3cccnc3c2O)cc1 (stereo unspecified),n,u,n,x,n,n
CC(C)O/N=C1\C(=O)N(c2ccccc2)c2ccccc21,n,u,n,n,n,n
COc1cccc(-n2sc3c(c2=S)-c2cc(OC)ccc2NC3(C)C)c1,n,n,13µM[quencher],n,n,n
Cc1ccsc1/C=N/Nc1nc2ccccc2[nH]1,n,u,u,n,n,n
CSc1ccc(C(=O)/C=C/c2ccc(N)cc2)cc1,n,16µM,u,n,n,n
CCOc1ccc(NC(=O)c2ccco2)cc1,n,n,n,n,n,n
CCc1ccc(O)c(N=Cc2ccccc2O)c1,n,u,n,u,n,n
O=C(N/N=C\C=C\c1ccco1)C1COc2ccccc2O1 (stereo unspecified),n,x,n,n,n,n
O=C(CNS(=O)(=O)c1ccccc1)OCc1cccc([N+](=O)[O-])c1,n,n,n,n,n,n
CCOc1ccccc1C(=O)Nc1ccc2nc(N(CC)CC)cc(C)c2c1,n,u,n,x,n,n
C/C(CCN1CCc2nc(-c3ccccc3)c(-c3ccccc3)cc2C1)=N\O[C@@H](C)c1cn([C@H](CO)Cc2ccccc2)nn1,n[11.2 µM],u,n[11.6 µM],n,n[11.6 µM],n[11.2 µM]
CCN(CC)c1ccc(C=Nc2ccc(C)cc2C)c(O)c1,n,u,n,n,n,n
COc1ccccc1/C=C/C(=O)/C=C/c1ccccc1O,n,14µM,n,u,u,n
COc1ccc(C2CC(=O)N3CN(C4CCCCC4)CSC3=C2C#N)c(OC)c1 (stereo unspecified),n,25µM,n,x,u,n
CC(C)CNC(=S)N1CCC(C(=O)c2ccc3c(c2)OCCO3)CC1,n,n,n,n,n,n
CCC[C@@H]1C[C@@]1(CCC)C(NP(=O)(c1ccccc1)c1ccccc1)c1ccc(Cl)cc1 (stereo partly specified),n,u,n,25µM,n,n
CSc1nc(=NC(C)=O)ss1,n,25µM,n,n,u,n
O=C(Cc1ccc(Cl)cc1)c1c(O)cc(O)cc1O,n,u,16µM[quencher],n,n,n
CN(C)c1ccc(N2C(=O)CC(Nc3ccc(N4CCOCC4)cc3)C2=O)cc1 (stereo unspecified),n,14µM,n,n,n,n
SMILES,TRb SRC2 PPI,Tau fibril ThT,Tau fluor counter,KDM4E inh,Tau FP inhib,TR SRC2 fluor cs
CCN=C1S/C(=C\c2ccc(Sc3ccc(Cl)cc3)o2)C(=O)N1CC,n,n,n,n,n,n
CN(CC(=O)Nc1ccc(Cl)cc1)Cc1cc(=O)n2ccsc2n1,n,n,n,u,n,n
Cc1[nH][nH]c(=O)c1C(c1c(C)[nH][nH]c1=O)c1cn(Cc2ccc(F)cc2)c2ccccc12,u,8.9µM,n,u,u,n
Cc1ccc2[nH]c(C)c(/C=N/Nc3nc4ccccc4s3)c2c1,n,14µM,10µM[quencher],n,u,n
Clc1ccc(-c2nn3c(-c4ccncc4)nnc3s2)c(Cl)c1,n,n,n,n,n,n
CC(=O)N(Cc1ccc(F)cc1)C1=C(NCCc2ccccc2)C(=O)c2ccccc2C1=O,n,28µM,u,u,u,n
O=C(CCn1cnc2onc(-c3ccc(F)cc3)c2c1=O)Nc1cccc(C(F)(F)F)c1,n,n,u,x,22µM,n
O=C(CCN1C(=O)c2ccccc2C1=O)N1CCN(C(=O)c2ccccc2)CC1,n,n,n,n,n,n
CS(=O)(=O)N1CCN(c2ccc(NC(=O)C(c3ccccc3)c3ccccc3)cc2)CC1,n,n,u,n,n,n
COc1ccc(C(c2c[nH]c3ccccc23)c2c[nH]c3ccccc23)cc1O,n,u,14.1µM[quencher],n,u,n
COc1cc(OC)c([N+](=O)[O-])cc1/C=N/NC(=O)c1ccncc1,u,25.1µM,u,n,u,n
O=C1c2ccccc2C(=O)c2c1cccc2-n1nnc2ccccc21,n,n,n,n,n,n
CC(=O)c1[nH]c(C)c(C(=O)NCc2ccc(Cl)cc2)c1C,n,n,n,x,n,1122µM[quencher]
Cc1ccc(C2C(C#N)=C(N)SC(N)=C2C#N)o1,n,14µM,u,u,18µM,n
Cc1ccc(-c2nnc(Nc3ccc(S(N)(=O)=O)cc3)c3ccccc23)cc1S(=O)(=O)N1CCCCC1,n,n,n,x,u,n
Cc1ccccc1C(=O)N/N=C/c1ccc([N+](=O)[O-])s1,n,u,n,n,n,n
CC1CCCCN1S(=O)(=O)c1ccc(C(=O)Nc2ccccc2-c2nc3ccccc3[nH]2)cc1 (stereo unspecified),n,n,u,n,14µM,n
O=C(COc1ccc(Cl)cc1)OCc1csc(Nc2ccccc2)n1,n,u,14.1µM[quencher],n,n,n
COc1ccc(S(=O)(=O)N2CCCC2)c(Cl)c1Cl,n,n,n,n,n,n
Cc1cc(O)ccc1Nc1nc(-c2sc(N)nc2C)cs1,n,12.6µM,u,u,u,n
CN1C(=O)/C(=C/c2coc3ccc(O)cc3c2=O)SC1=S,n,u,n,n,n,n
